Assay [1] in a line: qHTS assay for small molecule agonists of the p53 signaling pathway - cell viability (AID 651633; calls by dose curve;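 also: p53RE-bla HCT reporter cells with a stable beta-lactamase p53 reporter; series mostly up to about 83 µM; nearly all actives have a fitted effect of over 30% in size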). The method, boiled down: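 Viability counter-read: CellTiter-Glo luminescence (30 min, room temperature) in the same p53RE-bla plates. These plates had been exposed to compounds for 16 h at 37 C.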
(In general: Quantitative high-throughput screening tests each substance at several concentrations.)

Assay [2] is described as follows: qHTS assay for small molecules that induce genotoxicity in human embryonic kidney cells expressing luciferase-tagged ATAD5 - cell viability (AID 651634; calls by dose curve; also: nearly all actives have a fitted effect of over 25% in size). The method, boiled down: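 After 15.5 hr incubation with compound at 37C, 5% CO2, HEK293T ATAD5-luciferase cells received CellTiter-Fluor reagent; fluorescence intensity was quantified following 30 min at 37C.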

Assay [3] in a line: qHTS assay for small molecule disruptors of the mitochondrial membrane potential - cell viability (AID 720634; calls by dose curve;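 also: human HepG2 liver cancer cells; series mostly up to about 83 µM; nearly all actives have a fitted effect of over 20% in size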). In short, it runs like this:
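ATP-based luminescent viability readout (CellTiter-Glo, 30 min, room temperature) in HepG2 cells multiplexed with the m-MPI membrane potential dye; compound exposure lasted 1 hr at 37 C.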

The nature of assay [4]: qHTS assay for small molecule disruptors of the mitochondrial membrane potential (AID 720635). Also: potency is read from the fitted curve at half-maximal effect. The method, boiled down: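 Mitochondrial membrane potential tracked with Mito-MPS dye, red aggregates (ex 540/em 590 nm) against green monomers (ex 490/em 535 nm). Compound treatment 1 hr at 37C, dye 30 min in HepG2.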
The nature of assay [5]: qHTS assay to test for compound auto fluorescence at 590 nm (red) in HepG2 cells (AID 720674). The method, boiled down:
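We screened compounds on adherent HepG2 cells, incubating them for an hour at 37 C in 5% CO2 before reading emission at 590 nm under 540 nm excitation; values reflect equivalence to Rose Bengal sodium fluorescence.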

The nature of assay [6]: qHTS assay to test for compound auto fluorescence at 460 nm (blue) in HEK293 cells (AID 720678). In short, it runs like this: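 HEK293 cells (2,000/well, medium with 10% dialyzed FBS) attached 4-5 hr, then exposed to compound overnight at 37C, 5% CO2. Blue fluorescence read at 405/460 nm, with triamterene as reference fluorophore.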
Assay [7] can be described thus: qHTS assay to test for compound auto fluorescence at 590 nm (red) in HEK293 cells (AID 720679). The method, boiled down:
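HEK293 cells (2,000/well, 10% dialyzed FBS) attached 4-5 hr, then dosed with compound or DMSO and incubated overnight at 37C, 5% CO2. Red fluorescence read at 540/590 nm, Rose Bengal sodium as reference fluorophore.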

Assay [8] can be described thus: qHTS assay to test for compound auto fluorescence at 535 nm (green) in HEK293 cells (AID 720680).
Assay [9] in a line: qHTS assay to test for compound auto fluorescence at 460 nm (blue) in HEK293 cell free culture (AID 720681). In short, it runs like this: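 Blue fluorescence (Ex 405/Em 460 nm, triamterene-equivalent) was read immediately after pin transfer of compound or DMSO into medium (DMEM, 10% FBS) without cells.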
Assay [10] in a line: qHTS assay to test for compound auto fluorescence at 535 nm (green) in HEK293 cell free culture (AID 720682). The method, boiled down:
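DMEM + 10% FBS, cell-free; cpd or DMSO pinned in; Ex485/Em535 read; output as fluorescein-equivalent signal.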

Assay [11] can be described thus: qHTS assay to test for compound auto fluorescence at 590 nm (red) in HepG2 cell free culture (AID 720684). The method, boiled down: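 Cell-free; medium MEM + 10% FBS; compound or DMSO added by pintool; read Ex 540/Em 590 nm; Rose Bengal sodium as red reference fluorophore.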
Assay [12] is described as follows: qHTS assay to test for compound auto fluorescence at 460 nm (blue) in HepG2 cell free culture (AID 720685). In short, it runs like this: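 Cell-free plates of MEM plus 10% FBS received 23 nL compound or DMSO vehicle; blue-channel (405/460 nm) intensity scored against triamterene as reference fluorophore.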
A short description of assay [13]: qHTS assay to test for compound auto fluorescence at 535 nm (green) in HepG2 cell free culture (AID 720686).
Assay [14] in a line: qHTS assay to test for compound auto fluorescence at 460 nm (blue) in HepG2 cells (AID 720687). In short, it runs like this:
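Blue-channel autofluorescence (Ex/Em 405/460 nm, triamterene-equivalent) was measured after 1 hr compound exposure at 37 C, 5% CO2. Cells were HepG2, plated overnight at 37 C in MEM plus 10% FBS.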

A short description of assay [15]: qHTS assay to test for compound auto fluorescence at 535 nm (green) in HepG2 cells (AID 720675).
Assay [16] in a line: qHTS assay to test for compound auto fluorescence at 590 nm (red) in HEK293 cell free culture (AID 720683). In short, it runs like this:
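Red-channel autofluorescence of compounds in culture medium (DMEM, 10% FBS), no cells, measured at 540/590 nm. Rose Bengal sodium is the reference fluorophore for equivalence.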

A short description of assay [17]: qHTS assay for small molecules that induce genotoxicity in human embryonic kidney cells expressing luciferase-tagged ATAD5 (AID 651632). Also: nearly all actives have a fitted effect of over 15% in size. The method, boiled down: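 Quantitative HTS in HEK293T expressing luciferase-tagged ATAD5, whose levels rise upon DNA damage. Exposure ran 16 hr at 37C and 5% CO2, with luminescence read 30 min after Amplite addition at room temperature.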

Assay [18] addresses Glucocorticoid receptor (Homo sapiens) (UniProt P04150). The assay is described as follows: qHTS assay to identify small molecule agonists of the glucocorticoid receptor (GR) signaling pathway (AID 720691; active = well fitted activation curve with a large enough effect in the signal ratio in the repeat runs, not every such curve was filed as active; the % refers to the signal ratio). The method, boiled down:
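Cells: GR-bla HeLa, endogenous GR with stably integrated GRE-beta-lactamase reporter. Treatment 18 h, 37 C, compounds delivered in DMSO. Detection via LiveBLAzer B/G FRET substrate, 2 h RT, fluorescence intensity.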

Assay [19] has the same target. The assay is described as follows: qHTS assay to identify small molecule antagonists of the glucocorticoid receptor (GR) signaling pathway (AID 720692; active = well fitted inhibition curve with a large enough effect in the signal ratio in the repeat runs, not every such curve was filed as active; the % refers to the signal ratio). In short, it runs like this:
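Quantitative HTS in antagonist format: HeLa cells expressing endogenous GR and a stably integrated GRE-bla reporter, stimulated with 5 nM dexamethasone (final) alongside test compounds for 18 h.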

The structures appear in SMILES notation. Unmarked numbers belong to inactive results. Results filed as inconclusive are left out. Activity calls are given as the source filed them. Unless noted, calls follow the shape of the dose curve; as a rule, active = well fitted curve in the direction sought with a large enough effect in the repeat runs; inconclusive = weak or mixed curves; inactive = no such curve, though single readings can be large; an effect the other way counts as inactive or inconclusive.
% is scaled to controls: 0 for no effect and ±100 for the full control effect.

Sequence of Glucocorticoid receptor (Homo sapiens) (P04150 whole entry, looked up): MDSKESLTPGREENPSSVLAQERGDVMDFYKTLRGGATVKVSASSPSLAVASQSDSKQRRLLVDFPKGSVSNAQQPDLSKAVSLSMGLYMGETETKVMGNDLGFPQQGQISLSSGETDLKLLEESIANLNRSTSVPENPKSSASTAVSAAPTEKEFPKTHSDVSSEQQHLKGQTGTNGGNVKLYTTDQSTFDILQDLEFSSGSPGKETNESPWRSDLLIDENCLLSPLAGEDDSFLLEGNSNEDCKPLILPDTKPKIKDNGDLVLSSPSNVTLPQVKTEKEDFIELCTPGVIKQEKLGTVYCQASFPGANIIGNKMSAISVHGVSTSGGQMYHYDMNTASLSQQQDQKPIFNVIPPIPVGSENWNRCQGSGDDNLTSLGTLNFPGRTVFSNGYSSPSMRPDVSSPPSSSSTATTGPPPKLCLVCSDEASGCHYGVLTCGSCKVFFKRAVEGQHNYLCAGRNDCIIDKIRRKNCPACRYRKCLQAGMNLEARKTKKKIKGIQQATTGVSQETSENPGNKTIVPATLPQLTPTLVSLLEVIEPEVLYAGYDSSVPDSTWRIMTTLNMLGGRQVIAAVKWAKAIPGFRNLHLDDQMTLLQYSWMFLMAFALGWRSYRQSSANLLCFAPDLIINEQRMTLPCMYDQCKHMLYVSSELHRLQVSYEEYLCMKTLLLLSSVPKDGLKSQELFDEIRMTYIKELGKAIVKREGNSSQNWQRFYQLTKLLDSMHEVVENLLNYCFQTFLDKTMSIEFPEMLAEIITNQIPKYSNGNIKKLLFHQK

As to `CC(=O)OCC(=O)[C@@]12OC(C)(C)O[C@@H]1C[C@H]1[C@@H]3C[C@H](F)C4=CC(=O)C=C[C@]4(C)[C@@]3(F)[C@@H](O)C[C@@]12C`, the Potency entry in assay [1], in [2], in assay [3] and in assay [4] was “inactive” throughout. Besides, the fluorescence, relative to Rose Bengal in assay [5] was 0.821% [at 18.6 µM]. The fluorescence, % of triamterene in [6] was -0.188% [at 18.6 µM]. Also, the fluorescence, % of fluorescent control in assay [7] was 0.156% [at 18.6 µM]; in [9], -0.0905% [at 18.6 µM]; in assay [12], -0.0666% [at 18.6 µM]; in assay [14], 0.231% [at 18.6 µM]. Besides, in [8], the fluorescence, % of fluorescein was -0.0611% [at 18.6 µM]. In [10], the activity change was -0.0593% [at 18.6 µM]. Also, the fluorescence, % of Rose Bengal in assay [11] is -0.181% [at 18.6 µM]. Moreover, in [13], the fluorescence, % of fluorescein control was -0.0467% [at 18.6 µM].

With `CC(C)(O)c1ccccc1CC[C@@H](SCC1(CC(=O)O)CC1)c1cccc(/C=C/c2ccc3ccc(Cl)cc3n2)c1`, the Potency result in assay [2], in assay [3], in assay [6], in assay [9], in assay [12] and in assay [14] was “inactive” throughout. For the same compound, the result in assay [5], in assay [15], in assay [7], in [8], in assay [10] and in assay [16] was inactive. For the same compound, the outcome in assay [11] and in assay [13] was inactive.

`CC(=O)Oc1ccc2c(c1)CC[C@@H]1[C@@H]2CC[C@]2(C)[C@@H](O)CC[C@@H]12`: the Potency result in assay [17], in [2], in assay [6], in assay [9], in [12] and in [14] was “inactive” each time. In addition, the Potency in assay [4] was 8.41 µM (active). For the same compound, the compound was classed as inactive in assay [5], in assay [15], in assay [7], in assay [8], in assay [10] and in [16]. Moreover, the outcome in [11] and in assay [13] was inactive.

As for `Cc1occc1C(=O)Nc1ccc(C(=O)N2CCC(F)(F)/C(=C\C(=O)N3CCC(N4CCCCC4)CC3)c3ccccc32)cc1`, the Potency result in assay [17], in [2], in [3], in assay [6], in assay [12] and in assay [14] was “inactive” throughout. Moreover, the Potency result in assay [18] and in [19] was “inactive” each time. The compound was called inactive in assay [5], in assay [15], in [8], in assay [10], in assay [16] and in assay [11]. The call in assay [13] was inactive.

Take `CO[Si](C)(OC)OC`: the Potency entry in assay [17], in assay [2], in [3], in [6], in [9] and in assay [12] was “inactive” throughout. For the same compound, the Potency entry in assay [14], in assay [18] and in assay [19] was “inactive” in each case. The compound was called inactive in assay [5], in assay [15], in assay [7], in assay [8], in [10] and in [16]. Besides, the outcome in [11] and in [13] was inactive.

On to `CCCOc1ccc(S(=O)(=O)N2CCN(CC)CC2)cc1-c1nc2c(CC)n(Cc3ccccn3)nc2c(=O)[nH]1`, for which the Potency result in assay [17], in assay [2], in assay [3], in [6], in assay [9] and in [12] was “inactive” throughout. The Potency entry in assay [14] and in assay [18] was “inactive” each time. The compound was called inactive in assay [5], in assay [15], in [7], in assay [8], in assay [10] and in [16]. In addition, the outcome in [11] and in [13] was inactive.

In the case of `COC(=O)[C@@H]1CC2=CC(=O)CC[C@]2(C)[C@@]23O[C@@H]2C[C@@]2(C)[C@@H](CC[C@@]24CCC(=O)O4)[C@H]13`, the Potency result in [17], in [2], in [3], in assay [6], in assay [12] and in [14] was “inactive” throughout. Moreover, the outcome in [5], in assay [15], in [10], in [16], in [11] and in assay [13] was inactive.

In the case of `Oc1cc(O)c(Cl)cc1Cl`, the Potency result in assay [17], in assay [2], in assay [6], in assay [9], in [12] and in [14] was “inactive” each time. Besides, the Potency result in [18] and in assay [19] was “inactive” throughout. Also, the Potency in assay [4] is 7.03 µM (active). In addition, the call in assay [5], in [15], in [10], in [16], in [11] and in assay [13] was inactive.

Source of the values: PubChem BioAssay (Tox21).
